These molecules were tested on Sonic hedgehog protein (Shh) (assay: small-molecule binders of Shh protein, primary screen, biochemical, small-molecule microarray, 635/667 nm fluorescence (AID 1151;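 note: Shh protein binding to compounds spotted on small-molecule microarray slides; score combines spot fluorescence intensity with signal-to-noise across triplicate slides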)). Conditions: small-molecule microarray binding, 635 nm fluorescence; higher = more signal.

First: CCOC(=O)[C@H](Cc1ccccc1)NC(=O)CCC1CC(OC(=O)NCc2cccc3ccccc23)CC2(CCCC(COC(=O)NCCC(C)C)O2)O1 (stereo partly specified)
Second: CC(CCC(=O)OC[C@H]1O[C@H](C#Cc2ccccc2)C=C[C@@H]1Oc1ccc(C)cc1)=NO[C@H](C)c1cn([C@H](CO)Cc2ccccc2)nn1
The composite z-score of the first is lower: -0.226 for the first, 0.327 for the second.

Going from `CC(C)CON=C1[C@H]2CCn3c(=O)n(Cc4cc5c(cc4Cl)OCO5)c(=O)n3[C@H]2[C@H](O)[C@@H]2O[C@H]12` to `C#CCCCON=C1[C@H]2CCn3c(=O)n(C)c(=O)n3[C@H]2[C@H](O)[C@@H]2O[C@H]12`, the composite z-score rises from 0.504 to 0.837.

First: COc1ccc(COC(=O)NN=C2C[C@@H](O)[C@@H](O)[C@@H]3[C@@H]4C(=O)N(c5ccc(F)cc5F)C(=O)[C@@H]4CC[C@H]23)cc1
Second: CC(C)CON=C1C[C@@H](O)[C@@H](O)[C@@H]2[C@@H]3C(=O)N(c4ccc(F)cc4F)C(=O)[C@@H]3CC[C@H]12
The composite z-score of the first is lower: -1.52 for the first, 1.25 for the second.

Compared with `CC(C)=CCCC(C)=CCON=C1C[C@@H](O)[C@@H](O)[C@@H]2[C@@H]3C(=O)N(C(C)(C)C)C(=O)[C@@H]3CC[C@@H]12`, `CC(C)=CCCC(C)=CCON=C1C[C@@H](O)[C@@H](O)[C@@H]2[C@@H]3C(=O)N(C[C@@H]4CCCO4)C(=O)[C@@H]3CC[C@H]12` is higher in composite z-score: 0.711 for the first, 1.67 for the second.

Going from `CCN1C(=O)[C@H]2[C@H]3[C@H](O)[C@H](O)CC(=O)[C@@H]3CC[C@H]2C1=O` to `O=C1C[C@@H](O)[C@@H](O)[C@@H]2[C@@H]3C(=O)N(C[C@@H]4CCCO4)C(=O)[C@@H]3CC[C@@H]12`, the composite z-score falls from 0.694 to 0.678.

Going from `O=C1CCCC=C1C(O)CCOC(c1ccccc1)(c1ccccc1)c1ccccc1` (stereo unspecified) to `COC(=O)[C@H]1[C@@H](O)[C@@]2(O)c3ccccc3O[C@@]2(c2ccccc2)[C@@H]1c1ccccc1`, the composite z-score falls from 0.489 to 0.143.

Compared with `COC(=O)CC=C[C@@H](C)[C@@H](C=NOC[C@H]1O[C@H](c2ccccc2)C=C[C@@H]1Oc1ccc(OC)cc1)NS(=O)(=O)c1ccc(C)cc1`, `COC(=O)[C@@H]1CC[C@H](C)[C@@H](c2ccc(C)cc2)N1C(=O)c1ccc(C=NOCC[C@@H]2C=C[C@H](OC(C)=O)[C@@H](COC(C)=O)O2)cc1` is higher in composite z-score: -0.863 for the first, 0.681 for the second.

First: CC(CCN1CCCc2nc(C)c(C)cc21)=NO[C@@H](C)c1cc(-c2c(C)cc(C)cc2C)no1
Second: CC(CCN1CCCCc2nc(C)c(C)cc21)=NOC[C@@H](C)[C@H](OCc1ccccc1)C(C)C
The composite z-score of the first is higher: 0.54 for the first, -0.689 for the second.

First: CO[C@H](C1CCCCC1)[C@H](C)C=CCC(=O)OCCCc1ccccc1
Second: O=C1OCCC=C1C(O)CCc1ccccc1 (stereo unspecified)
The composite z-score of the first is lower: -0.057 for the first, 0.316 for the second.

First: COCOc1ccc(Br)cc1C(=O)[C@@H]1O[C@H]1c1cccc(OC)c1
Second: COc1cccc([C@H]2Oc3ccc(OC)cc3C(=NOC[C@@H](O)COCc3ccco3)[C@@H]2O)c1
The composite z-score of the first is higher: 0.349 for the first, -0.0734 for the second.

Compared with `CC(C)=CCCC(C)=CCON=C1C[C@@H](O)[C@@H](O)[C@@H]2[C@@H]3C(=O)N(Cc4ccccc4)C(=O)[C@@H]3CC[C@H]12`, `CC(C)=CCCC(C)=CCON=C1C[C@@H](O)[C@@H](O)[C@@H]2[C@@H]3C(=O)N(c4cccc(Oc5ccccc5)c4)C(=O)[C@@H]3CC[C@@H]12` is lower in composite z-score: 0.993 for the first, 0.402 for the second.

Going from `CON=C1[C@H]2CCn3c(=O)n(-c4ccccc4)c(=O)n3[C@H]2[C@H](O)[C@@H]2O[C@H]12` to `C[C@H](ON=C1[C@H]2CCn3c(=O)n(-c4ccccc4)c(=O)n3[C@H]2[C@H](O)[C@@H]2O[C@H]12)c1cn([C@H](CO)Cc2ccccc2)nn1`, the composite z-score falls from 0.435 to 0.248.

Going from `CO[C@@H]1C=CCC(=O)N[C@@H](C)C(=O)OC[C@@H](OC)[C@H](C)CCCC(=O)OC[C@H]1C` to `C[C@H]1COC(=O)[C@@H]2CCCN2C(=O)[C@@H](C)COC(=O)[C@H](Cc2ccccc2)NC1=O`, the composite z-score falls from 1.71 to 0.515.

Compared with `CON=C[C@@H](C)[C@H](OCc1ccccc1)C(C)C`, `C[C@@H](c1ccccc1)N1C(=O)[C@H]2[C@H]3[C@H](O)[C@H](O)CC(=NOCc4ccccc4)[C@H]3CC[C@H]2C1=O` is higher in composite z-score: 0.224 for the first, 0.378 for the second.

First: COC(=O)CC=C[C@@H](C)[C@@H]1C=C[C@H](O)[C@@H](CO)O1
Second: CC=CC1=C(CO)C(=O)[C@@H]2O[C@@H]2C1=O
The composite z-score of the first is lower: 0.495 for the first, 1.72 for the second.

First: Cc1ccc(S(=O)(=O)n2c3ccccc3c3nnc(C(=O)c4ccccc4)nc32)cc1
Second: CC(CCN1CCc2nc(-c3ccccc3)c(-c3ccccc3)cc2C1)=NOC[C@@H](O)COCc1ccco1
The composite z-score of the first is lower: 0.766 for the first, 1.31 for the second.

Compared with `O=C(NN=C1C[C@@H](O)[C@@H](O)[C@@H]2[C@@H]3C(=O)N(C[C@@H]4CCCO4)C(=O)[C@@H]3CC[C@H]12)OCc1ccccc1`, `CCOC(=O)CCN1C(=O)[C@H]2[C@H]3[C@H](O)[C@H](O)CC(=NNC(=O)OCc4ccccc4)[C@@H]3CC[C@H]2C1=O` is higher in composite z-score: -0.824 for the first, 1.26 for the second.

Compared with `CC(C)(C)N1C(=O)[C@H]2[C@H]3[C@H](O)[C@H](O)CC(=NO[C@@H]4O[C@H](CO)[C@@H](O)[C@H](O)[C@H]4O)[C@H]3CC[C@H]2C1=O`, `CC(C)CON=C1C[C@@H](O)[C@@H](O)[C@@H]2[C@@H]3C(=O)N(C[C@@H]4CCCO4)C(=O)[C@@H]3CC[C@@H]12` is lower in composite z-score: 0.345 for the first, -0.321 for the second.

Reference: PubChem BioAssay
